Data: PubChem BioAssay AID449762 (Southern Research Specialized Biocontainment Screening …, 2010)
Among all 330,000 compounds or so, about 1,900 (0.58%) were called active. About 4% were inconclusive and are not listed. These entries were drawn from the full list. Entries with a potency or affinity are not part of this list. Unmarked numbers belong to inactive results. Rule as the data show it: inconclusive = inhibition above about 70% without an active follow-up result; inactive = below that.

Assay: M. tuberculosis growth inhibition, HTS (AID 449762);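 also: bacterial growth assessed after seven days of incubation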
Settings: M. tuberculosis H37Rv growth inhibition, 7H9 media; at 25 µM; active compounds read high
Work on `COc1ccc(NC(=O)CCc2nnc3ccc(N4CCC(C)CC4)nn23)cc1` yielded an inhibition of -0.59%. In the case of `CCOc1ccc(NC(=O)CCc2nnc3ccc(N4CCN(C)CC4)nn23)cc1`, the inhibition is reported as 1.67%. Work on `O=C1CCCc2c1nc(-c1ccc([N+](=O)[O-])cc1)n2O` yielded an inhibition of 0.46%. `CC(C)CNC(=O)/C(C#N)=C1\N=C(NC(=O)c2ccco2)c2ccccc21` showed an inhibition of 12.4%. `O=C(Nc1ccc(OC(F)F)c(Cl)c1)Nc1ccc2c(c1)OCO2` showed an inhibition of 5.38%. With `Cc1cc(OC(F)F)ccc1NC(=O)Nc1ccc([N+](=O)[O-])cc1` the inhibition was 17.3%. With `Cc1ncc([N+](=O)[O-])n1CC(=O)NC1CCCCCC1` the inhibition was 0.9%. For `O=C(Cc1ccc([N+](=O)[O-])cc1)OCc1c(F)cccc1Cl`, the inhibition was 7.51%. Compound `CC(C)N(Cc1ccccc1)CC(O)COc1ccc(S(=O)(=O)N2CCOCC2)cc1Cl` (stereo not given) has an inhibition of 1.09%. With `O=c1cc(-c2ccccc2O)nc(-c2ccccc2)[nH]1` the inhibition was 15.5%. For `Cc1nn(-c2ccc(F)cc2)c(Cl)c1/C=C(\CC(=O)O)c1nc2ccccc2s1`, the inhibition was -5.29%. Compound `COc1ccc(C(=O)COC(=O)[C@H](C)Nc2ccc(C(F)(F)F)cc2[N+](=O)[O-])c(OC)c1` has an inhibition of 11.7%. For `Cc1cc(C)c(C(=O)COC(=O)[C@H](C)Nc2ccc(C(F)(F)F)cc2[N+](=O)[O-])c(C)c1`, the inhibition was -3.25%. `Cc1cccc(NC(=O)CSc2cc(C)c(C#N)c3nc4ccccc4n23)c1` showed an inhibition of -1.23%. With `CCOC(=O)CSc1cc(C)c(C#N)c2nc3ccccc3n12` the inhibition was 9.77%. Compound `COC(=O)C1=CO[C@@H](O[C@@H]2O[C@H](CO)[C@@H](O)[C@H](O)[C@H]2O)C2C1CC(O)O[C@H]2C` (stereo not given in full) has an inhibition of -0.01%. `COc1ccccc1-c1nnn(C/C(N)=N/O)n1` gave an inhibition of -5.65%. `Cc1cc(C)c(NC(=O)CSc2nccn2C)c(C)c1` gave an inhibition of 5.06%. Work on `COc1ccc(CNC(=O)c2sc3nc4c(c(C(F)(F)F)c3c2N)CCC4)cc1OC` yielded an inhibition of 38.5%. `COc1ccc(CNC(=O)c2sc3nc4c(c(C(F)(F)F)c3c2N)CCC4)cc1` showed an inhibition of 0.35%. Work on `CC(=O)NCCNC(=O)C1CCC(CNc2nc(=S)[nH]c3ccccc23)CC1` (stereo not given) yielded an inhibition of -6.34%. Work on `CC(C)(C)c1ccc(OCCNC(=O)c2ncn[nH]2)cc1` yielded an inhibition of 31.8%. Work on `COc1cccc(C=Nc2cc(C)cc(C)c2)c1O` yielded an inhibition of 4.13%. For `CCOc1cccc(/C=N/NC(=S)Nc2ccccc2[N+](=O)[O-])c1O`, the inhibition was 0.56%. Work on `CCCCNC(=S)N/N=C/c1ccccc1F` yielded an inhibition of 31.4%. In the case of `CCOc1cccc(C=NCCc2ccc(OC)c(OC)c2)c1O`, the inhibition is reported as -1.63%. In the case of `Cc1ccc([C@@H]2CC=C(C(=O)O)[C@H](c3ccc(F)cc3)N2S(=O)(=O)c2ccc(C)cc2)cc1`, the inhibition is reported as 7.16%. Work on `O=C(O)C(c1ccccc1)N1CCCC1` (stereo not given) yielded an inhibition of -1.43%. `Nc1ccccc1SC(C[N+](=O)[O-])c1ccccc1` (stereo not given) showed an inhibition of 10.3%. In the case of `Nc1ccccc1Sc1ccccc1[N+](=O)[O-]`, the inhibition is reported as -1.08%. For `Cc1ccc(NC(=O)Cn2c3ccc(F)cc3c3nc4n(c(=O)c32)CCS4)cc1F`, the inhibition was 6.34%. In the case of `CC(C)(C)c1csc(NC(=O)c2ccncc2)n1`, the inhibition is reported as 6.43%. With `CC(C)(C)c1csc(NC(=O)c2ccccc2O)n1` the inhibition was 3.48%. `O=C(CN1CCN(c2ccccc2Cl)CC1)NC1CCCc2ccccc21` (stereo not given) showed an inhibition of 7.47%. Work on `O=C(CN1CCN(c2cccc(Cl)c2)CC1)NC1CCCc2ccccc21` (stereo not given) yielded an inhibition of 11.3%. With `CN(CCNC(=O)C1CCCN(c2ncnc3c2nc2n3CCCCC2)C1)Cc1ccccc1` (stereo not given) the inhibition was -0.58%. In the case of `CC1CCCN(C(=O)CN2C(=O)NC(C)(c3ccc4ccccc4c3)C2=O)C1` (stereo not given), the inhibition is reported as 3.55%. Compound `C[C@H](CO)N1C[C@H](C)[C@@H](CN(C)Cc2ccc(-c3ccccc3)cc2)Oc2c(NS(=O)(=O)c3ccc(F)cc3)cccc2C1=O` has an inhibition of -1.65%. With `C[C@]12CC[C@@H](O)CC1=CC(=O)C1C2CC[C@]2(C)C(=O)CCC12` (stereo not given in full) the inhibition was 3.17%. In the case of `C[C@]12CC[C@H](O)CC1=CC(=O)C1C2CC[C@]2(C)C(=O)CCC12` (stereo not given in full), the inhibition is reported as -1.13%. `NCCCn1cnc2ccccc21` showed an inhibition of 9.6%. `Cc1nonc1OC(C)CNc1ccc([N+](=O)[O-])cc1` (stereo not given) gave an inhibition of 8.67%. Work on `CN1CCN(c2nc(-c3ccco3)cc(C(F)(F)F)n2)CC1` yielded an inhibition of 7.69%. `O=[N+]([O-])c1cnn(-c2nc(-c3ccco3)cc(C(F)(F)F)n2)c1` gave an inhibition of -2.2%. Compound `CCn1ncc(/C=N/O)c1C` has an inhibition of -7.24%. For `CCOC(=O)C1(CCOc2ccccc2)CCN(Cc2cccc(OC)c2)CC1`, the inhibition was 8.09%. For `CCOC(=O)C1(CCOc2ccccc2)CCN(Cc2cccc(O)c2)CC1`, the inhibition was 3.57%. `Cc1ccc(OCC(=O)N(C)CC(=O)Nc2ccc(F)c(F)c2F)cc1` gave an inhibition of 4.12%. `Cc1ccc(S(=O)(=O)N2CCN(C3CC4CCC3C4)CC2)cc1` (stereo not given) gave an inhibition of -2.36%. Work on `O=C(CCNS(=O)(=O)c1ccccc1)N1CCN(C(c2ccccc2)c2ccccc2)CC1` yielded an inhibition of 4.06%. With `CCOc1ccc(-c2cc(CCCC(=O)NCCc3ccccc3)no2)cc1` the inhibition was -2.4%. With `CCOc1ccc(-c2cc(CCCC(=O)NCCCOC)no2)cc1` the inhibition was -1.18%. Compound `CCn1c2c(c3cc(OCC(C)C)ccc31)CCCC2=O` has an inhibition of -1.76%. With `COc1ccc(NC(=O)CS(=O)(=O)c2cn(CC(=O)N3CCOCC3)c3ccccc23)cc1OC` the inhibition was -16%. In the case of `Cc1ccc(SC2=C(Sc3ccc(C)cc3)C(=O)c3ccccc3C2=O)cc1`, the inhibition is reported as -5.39%. With `O=S1(=O)N=C(SCCO)c2ccccc21` the inhibition was 8.5%. `COc1cc(C(=O)OCC(=O)Nc2ccccc2C(=O)NC2CC2)c([N+](=O)[O-])cc1OC` gave an inhibition of -0.465%. Work on `COc1cccc(C2C(C#N)=C(N)OC(C(C)(C)C)=C2C#N)c1` (stereo not given) yielded an inhibition of -2.5%. For `COC(=O)c1c(NC(=S)Nc2ccc(C(=O)N3CCOCC3)cc2)sc2c1CCC2`, the inhibition was -7.13%. For `O=C(NCCN1CCCC1)c1ccc(Cn2c(=S)[nH]c3ccc(Br)cc3c2=O)cc1`, the inhibition was 64.3%. In the case of `CN(C)CCNC(=O)c1ccc2c(=O)n(Cc3ccc(Cl)cc3)c(=S)[nH]c2c1`, the inhibition is reported as 2.11%. For `C/C(=N/NC(=O)c1cc(C)[nH]n1)c1ccncc1`, the inhibition was 0.52%. `CC1CCN(C(=O)C2CCCCN2S(=O)(=O)c2cccc([N+](=O)[O-])c2)CC1` (stereo not given) gave an inhibition of 0.51%. For `COC(=O)c1[nH]c2ccccc2c1NC(=O)C(C)N1CCN(C(=O)c2ccco2)CC1` (stereo not given), the inhibition was -9.02%. `CCOC(=O)c1sc(NC(=O)c2cc(-c3ccc(C)cc3)nc3ccccc23)c(C#N)c1C` showed an inhibition of 1.87%. `COc1cccc(NS(=O)(=O)c2c(C)n(C)c(=O)n(C)c2=O)c1` showed an inhibition of -4.03%. `Cc1ccc(C)c(N2CCN(S(=O)(=O)c3ccc(-c4cc(C)no4)s3)CC2)c1` showed an inhibition of 6.24%. For `Cc1nn(-c2ccc([N+](=O)[O-])cc2)c2c1C(c1cccc(Br)c1)N1C(=N2)C(=O)Nc2ccccc21` (stereo not given), the inhibition was 15.9%. Work on `Cc1nn(-c2ccc([N+](=O)[O-])cc2)c2c1C(c1ccc(OC(F)F)cc1)N1C(=N2)C(=O)Nc2ccccc21` (stereo not given) yielded an inhibition of 65.4%. With `Cc1cc(C(=O)NCC(=O)OCC(=O)Nc2ccc(OC(F)F)cc2)ccc1[N+](=O)[O-]` the inhibition was -2.28%. `CC(C)NC(=O)[C@@H]1CSC2c3ccccc3C(=O)N21` (stereo not given in full) showed an inhibition of -1.97%. With `O=C(C[C@@H]1C/C=C\CCCC(=O)OC[C@@H]2CCCN2C1=O)N[C@H](CO)Cc1ccccc1` the inhibition was 7.5%. For `Cc1cc(SCC(=O)NCCN2C(=O)CSC2=O)nc2c(C)cccc12`, the inhibition was 4.1%. For `Cc1cccc2c1-c1sc(C(=O)Nc3cccc([N+](=O)[O-])c3C)cc1CO2`, the inhibition was -9.42%. For `Cc1cccc(NC(=O)c2cc3c(s2)-c2c(C)cccc2OC3)n1`, the inhibition was 0.14%. With `Cc1cccc(OCCCC(=O)Nc2nccs2)c1C` the inhibition was 8.02%. `O=C(c1sccc1-c1ccccc1)N1CCN(S(=O)(=O)c2ccccc2)CC1` showed an inhibition of -22.5%. Compound `COCCNc1nc(SCC(=O)N2CCN(c3ccccc3OC)CC2)nc2ccccc12` has an inhibition of -10.5%. For `[O-][n+]1c2ccccc2c2n1CCN=C2c1ccc(Cl)cc1`, the inhibition was 0.84%. Work on `COc1ccc2c3n([n+]([O-])c2c1)CCN=C3c1ccc(C)cc1` yielded an inhibition of 17%. `O=C(O)c1ccc(Cn2ccc3ccccc32)o1` showed an inhibition of 2%. Compound `CC(=O)C1=C(C)NC(SCC(N)=O)=C(C#N)C1c1ccco1` (stereo not given) has an inhibition of -6.56%. Work on `CCOc1ccccc1NC(=O)CSC1=C(C#N)C(c2ccco2)C(C(=O)Nc2nc3ccccc3s2)=C(C)N1` (stereo not given) yielded an inhibition of 49.6%. In the case of `CC1=C(C(=O)Nc2ccccc2)C(c2ccco2)C(C#N)=C(SCC(=O)Nc2cccc(C)c2C)N1` (stereo not given), the inhibition is reported as -1.31%. Work on `CC(=O)C1=C(C)NC(SCC(=O)c2ccc(Cl)cc2)=C(C#N)C1c1ccco1` (stereo not given) yielded an inhibition of 2.1%. With `CCOc1ccccc1CN1CCN(CC2CC2)CC1CCO` (stereo not given) the inhibition was -1.16%. `COCCCNC(=O)CC(NCCCOC)C(=O)O` (stereo not given) showed an inhibition of 0.77%. In the case of `COC(=O)c1ccc(NS(=O)(=O)N(C)C)cc1`, the inhibition is reported as -1.07%. `Nc1c(N(CCC2=CCCCC2)C(=O)c2ccco2)c(=O)[nH]c(=O)n1Cc1ccccc1` gave an inhibition of 9.03%. Work on `Cc1ccc(C(=O)N(CCC2=CCCCC2)c2c(N)n(Cc3ccccc3)c(=O)[nH]c2=O)o1` yielded an inhibition of 6.47%.
